Test results taken from article PMC7862700, “An all-to-all approach to the identification of sequence-specific readers for epigenetic DNA modifications on cytosine”.

Legend:
Test in all cases: DAPPL (digital affinity profiling via proximity ligation, sequencing); 10 mM Tris-HCl pH 7.5, 50 mM NaCl, 1 mM DTT, 4% glycerol, room temperature, 30 min; GST-TFs on glutathione beads, 16-mer random dsDNA library, 0.1% formaldehyde crosslink after washing; high values mean tight binding
Details in all cases: protein: recombinant; tags: N-terminal GST; dsDNA, one strand shown
FLI1 = target: T1, FLI1 (Homo sapiens, UniProt Q01543 1-452)
T1 sequence: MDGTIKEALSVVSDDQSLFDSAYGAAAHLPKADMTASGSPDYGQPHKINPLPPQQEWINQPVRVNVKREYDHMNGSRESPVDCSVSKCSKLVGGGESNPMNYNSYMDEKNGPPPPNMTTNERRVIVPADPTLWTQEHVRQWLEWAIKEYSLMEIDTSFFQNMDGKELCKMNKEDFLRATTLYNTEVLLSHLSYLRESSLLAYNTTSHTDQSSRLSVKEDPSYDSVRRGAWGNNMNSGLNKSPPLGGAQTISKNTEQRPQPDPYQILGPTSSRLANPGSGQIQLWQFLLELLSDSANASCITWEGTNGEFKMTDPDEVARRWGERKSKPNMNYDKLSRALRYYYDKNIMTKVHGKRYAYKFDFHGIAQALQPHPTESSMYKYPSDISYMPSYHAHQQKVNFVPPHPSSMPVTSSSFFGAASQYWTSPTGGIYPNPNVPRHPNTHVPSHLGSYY
How it was run: (§1)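 Human transcription factors carrying a GST fusion were produced in yeast, bound to glutathione beads, tagged with DNA barcodes and pooled together with a tag-only sample. Each pool was held with 200 nmole of a random double-stranded 16-mer DNA library in Tris/NaCl/DTT/glycerol buffer for 30 min at room temperature, then washed, crosslinked in 0.1% formaldehyde, proximity-ligated with BsaI/T4 ligase (1 h, 37 °C), PCR-amplified and sequenced on an Illumina NextSeq500. Binding signal is the read frequency of each hexamer for a given factor divided by its frequency in the tag-only sample.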

ELK1 = target: T2, ELK1 (Homo sapiens, UniProt P19419 1-428)
T2 sequence: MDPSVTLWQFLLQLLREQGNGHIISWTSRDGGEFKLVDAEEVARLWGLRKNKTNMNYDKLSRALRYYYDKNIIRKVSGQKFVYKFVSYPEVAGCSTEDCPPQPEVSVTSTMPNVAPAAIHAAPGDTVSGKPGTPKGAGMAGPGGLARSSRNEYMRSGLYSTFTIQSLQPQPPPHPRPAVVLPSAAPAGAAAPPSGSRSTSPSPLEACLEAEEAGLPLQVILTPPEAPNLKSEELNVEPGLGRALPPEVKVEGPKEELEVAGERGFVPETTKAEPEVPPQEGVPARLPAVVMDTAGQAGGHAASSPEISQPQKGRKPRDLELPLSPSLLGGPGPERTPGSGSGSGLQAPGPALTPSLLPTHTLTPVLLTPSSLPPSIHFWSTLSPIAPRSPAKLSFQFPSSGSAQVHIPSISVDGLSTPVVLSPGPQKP
How it was run: as §1

GABPA = target: T3, GABPA (Homo sapiens, UniProt Q06546 1-454)
T3 sequence: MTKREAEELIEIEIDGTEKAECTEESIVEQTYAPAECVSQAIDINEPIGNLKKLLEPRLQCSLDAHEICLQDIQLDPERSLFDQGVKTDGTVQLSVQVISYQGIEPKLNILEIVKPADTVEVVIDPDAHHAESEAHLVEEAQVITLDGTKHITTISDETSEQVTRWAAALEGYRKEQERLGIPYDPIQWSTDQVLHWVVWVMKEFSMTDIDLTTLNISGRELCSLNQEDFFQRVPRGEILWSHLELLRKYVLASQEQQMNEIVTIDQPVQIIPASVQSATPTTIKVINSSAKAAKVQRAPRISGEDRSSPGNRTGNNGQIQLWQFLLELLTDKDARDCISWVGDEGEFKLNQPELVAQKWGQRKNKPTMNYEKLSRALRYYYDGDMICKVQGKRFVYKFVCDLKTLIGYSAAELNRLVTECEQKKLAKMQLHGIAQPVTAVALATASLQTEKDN
How it was run: as §1

ERG = target: T4, ERG (Homo sapiens, UniProt P11308 1-479)
T4 sequence: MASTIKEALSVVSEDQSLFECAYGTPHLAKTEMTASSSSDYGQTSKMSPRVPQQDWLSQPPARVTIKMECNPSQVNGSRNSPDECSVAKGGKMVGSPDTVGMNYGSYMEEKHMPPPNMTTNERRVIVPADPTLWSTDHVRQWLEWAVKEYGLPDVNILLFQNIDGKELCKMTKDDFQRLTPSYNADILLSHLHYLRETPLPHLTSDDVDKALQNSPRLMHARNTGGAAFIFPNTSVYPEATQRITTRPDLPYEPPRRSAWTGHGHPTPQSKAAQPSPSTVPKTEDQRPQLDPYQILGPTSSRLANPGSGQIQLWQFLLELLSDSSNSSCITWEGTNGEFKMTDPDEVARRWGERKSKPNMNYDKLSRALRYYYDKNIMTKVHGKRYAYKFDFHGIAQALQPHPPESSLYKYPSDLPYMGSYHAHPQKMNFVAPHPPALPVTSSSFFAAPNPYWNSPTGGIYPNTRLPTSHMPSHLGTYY
How it was run: as §1

ELF1 = ELF1 (Homo sapiens, UniProt P32519 1-619)
Chain of ELF1 (P32519 whole entry): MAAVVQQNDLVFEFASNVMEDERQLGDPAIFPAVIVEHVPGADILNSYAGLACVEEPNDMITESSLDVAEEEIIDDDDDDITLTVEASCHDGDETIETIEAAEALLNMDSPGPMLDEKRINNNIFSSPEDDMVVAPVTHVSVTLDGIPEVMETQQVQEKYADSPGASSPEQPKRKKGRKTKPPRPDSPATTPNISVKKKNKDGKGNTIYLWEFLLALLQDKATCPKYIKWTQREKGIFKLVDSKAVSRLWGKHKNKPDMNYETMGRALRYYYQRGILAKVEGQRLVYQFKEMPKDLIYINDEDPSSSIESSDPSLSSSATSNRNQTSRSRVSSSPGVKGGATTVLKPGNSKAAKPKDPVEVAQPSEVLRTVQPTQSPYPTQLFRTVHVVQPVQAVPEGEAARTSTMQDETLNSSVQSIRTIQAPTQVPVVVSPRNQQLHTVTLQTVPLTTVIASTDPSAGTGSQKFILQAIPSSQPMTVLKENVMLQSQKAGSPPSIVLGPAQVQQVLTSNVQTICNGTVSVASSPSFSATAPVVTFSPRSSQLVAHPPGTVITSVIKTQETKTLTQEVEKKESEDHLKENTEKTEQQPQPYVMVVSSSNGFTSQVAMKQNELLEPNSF
How it was run: as §1

EHF = target: T5, EHF (Homo sapiens, UniProt Q9NZC4 1-300)
T5 sequence: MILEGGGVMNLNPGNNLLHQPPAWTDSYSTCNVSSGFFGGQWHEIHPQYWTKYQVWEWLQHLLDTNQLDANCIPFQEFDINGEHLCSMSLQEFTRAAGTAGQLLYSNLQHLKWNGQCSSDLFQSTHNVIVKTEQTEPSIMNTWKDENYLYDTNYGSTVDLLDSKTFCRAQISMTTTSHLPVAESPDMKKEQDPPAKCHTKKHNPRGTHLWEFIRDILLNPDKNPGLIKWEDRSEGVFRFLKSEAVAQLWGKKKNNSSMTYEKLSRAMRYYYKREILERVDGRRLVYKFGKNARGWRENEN
How it was run: as §1

SPI1 = SPI1 (Homo sapiens, UniProt P17947 1-270)
How it was run: as §1

SPIB = SPIB (Homo sapiens, UniProt Q01892 1-262)
Chain of SPIB (Q01892 whole entry): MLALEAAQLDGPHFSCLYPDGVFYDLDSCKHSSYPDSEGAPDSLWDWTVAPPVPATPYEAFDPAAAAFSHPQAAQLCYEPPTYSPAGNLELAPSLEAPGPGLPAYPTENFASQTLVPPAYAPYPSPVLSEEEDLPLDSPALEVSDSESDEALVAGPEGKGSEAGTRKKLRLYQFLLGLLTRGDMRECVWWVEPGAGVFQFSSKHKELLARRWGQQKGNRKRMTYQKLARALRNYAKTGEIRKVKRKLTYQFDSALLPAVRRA
How it was run: as §1

ELK3 = target: T6, ELK3 (Homo sapiens, UniProt P41970 1-407)
T6 sequence: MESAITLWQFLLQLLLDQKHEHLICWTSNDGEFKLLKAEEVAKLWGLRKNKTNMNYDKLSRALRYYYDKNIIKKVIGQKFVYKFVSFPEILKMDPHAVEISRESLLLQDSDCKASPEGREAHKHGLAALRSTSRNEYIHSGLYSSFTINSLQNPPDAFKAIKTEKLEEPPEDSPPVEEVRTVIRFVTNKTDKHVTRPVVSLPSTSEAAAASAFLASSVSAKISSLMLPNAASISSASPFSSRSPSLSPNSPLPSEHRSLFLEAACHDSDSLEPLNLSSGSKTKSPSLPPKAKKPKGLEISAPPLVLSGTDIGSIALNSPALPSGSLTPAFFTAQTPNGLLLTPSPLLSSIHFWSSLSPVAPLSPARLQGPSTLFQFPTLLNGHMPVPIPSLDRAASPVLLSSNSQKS
How it was run: as §1

TTCAGT was tested, and the binding signal (FLI1) was 1.07 fold enrichment (6-mer frequency, TF over GST control), the binding signal (ELK1) was 1.04 fold enrichment (6-mer frequency, TF over GST control) and the binding signal (GABPA) was 1.06 fold enrichment (6-mer frequency, TF over GST control). The binding signal (ERG) was 1.03 fold enrichment (6-mer frequency, TF over GST control), the binding signal (ELF1) was 1.09 fold enrichment (6-mer frequency, TF over GST control) and the binding signal (EHF) was 1.04 fold enrichment (6-mer frequency, TF over GST control). For the same sequence, the binding signal (SPI1) was 1.11 fold enrichment (6-mer frequency, TF over GST control), the binding signal (SPIB) was 1 fold enrichment (6-mer frequency, TF over GST control) and the binding signal (ELK3) was 1.02 fold enrichment (6-mer frequency, TF over GST control).

With CTGACG the binding signal (FLI1) was 1.19 fold enrichment (6-mer frequency, TF over GST control), the binding signal (ELK1) was 1.09 fold enrichment (6-mer frequency, TF over GST control) and the binding signal (GABPA) was 1.23 fold enrichment (6-mer frequency, TF over GST control). For the same sequence, the binding signal (ERG) was 1.06 fold enrichment (6-mer frequency, TF over GST control), the binding signal (ELF1) was 1.16 fold enrichment (6-mer frequency, TF over GST control) and the binding signal (EHF) was 1.01 fold enrichment (6-mer frequency, TF over GST control). The binding signal (SPI1) was 1.06 fold enrichment (6-mer frequency, TF over GST control), the binding signal (SPIB) was 1.13 fold enrichment (6-mer frequency, TF over GST control) and the binding signal (ELK3) was 1.03 fold enrichment (6-mer frequency, TF over GST control).

For CTAAGC, the binding signal (FLI1) was 1.09 fold enrichment (6-mer frequency, TF over GST control), the binding signal (ELK1) was 1.06 fold enrichment (6-mer frequency, TF over GST control) and the binding signal (GABPA) was 1.08 fold enrichment (6-mer frequency, TF over GST control). The binding signal (ERG) was 1.11 fold enrichment (6-mer frequency, TF over GST control), the binding signal (ELF1) was 1.15 fold enrichment (6-mer frequency, TF over GST control) and the binding signal (EHF) was 1.14 fold enrichment (6-mer frequency, TF over GST control). The binding signal (SPI1) was 1.03 fold enrichment (6-mer frequency, TF over GST control), the binding signal (SPIB) was 1.16 fold enrichment (6-mer frequency, TF over GST control) and the binding signal (ELK3) was 1.03 fold enrichment (6-mer frequency, TF over GST control).

With CGTTCA the binding signal (FLI1) was 1.11 fold enrichment (6-mer frequency, TF over GST control), the binding signal (ELK1) was 1.24 fold enrichment (6-mer frequency, TF over GST control) and the binding signal (GABPA) was 1.24 fold enrichment (6-mer frequency, TF over GST control). The binding signal (ERG) was 1.09 fold enrichment (6-mer frequency, TF over GST control), the binding signal (ELF1) was 1.13 fold enrichment (6-mer frequency, TF over GST control) and the binding signal (EHF) was 1.18 fold enrichment (6-mer frequency, TF over GST control). The binding signal (SPI1) was 1.16 fold enrichment (6-mer frequency, TF over GST control), the binding signal (SPIB) was 1.2 fold enrichment (6-mer frequency, TF over GST control) and the binding signal (ELK3) was 1.07 fold enrichment (6-mer frequency, TF over GST control).

In the case of CACTTG, the binding signal (FLI1) is reported as 1.36 fold enrichment (6-mer frequency, TF over GST control), the binding signal (ELK1) is reported as 1.48 fold enrichment (6-mer frequency, TF over GST control) and the binding signal (GABPA) is reported as 1.32 fold enrichment (6-mer frequency, TF over GST control). For the same sequence, the binding signal (ERG) was 1.37 fold enrichment (6-mer frequency, TF over GST control), the binding signal (ELF1) was 1.33 fold enrichment (6-mer frequency, TF over GST control) and the binding signal (EHF) was 1.36 fold enrichment (6-mer frequency, TF over GST control). The binding signal (SPI1) was 1.39 fold enrichment (6-mer frequency, TF over GST control), the binding signal (SPIB) was 1.3 fold enrichment (6-mer frequency, TF over GST control) and the binding signal (ELK3) was 1.26 fold enrichment (6-mer frequency, TF over GST control).

For GCTGCT, the binding signal (FLI1) was 1.32 fold enrichment (6-mer frequency, TF over GST control), the binding signal (ELK1) was 1.24 fold enrichment (6-mer frequency, TF over GST control) and the binding signal (GABPA) was 1.24 fold enrichment (6-mer frequency, TF over GST control). The binding signal (ERG) was 1.29 fold enrichment (6-mer frequency, TF over GST control), the binding signal (ELF1) was 1.41 fold enrichment (6-mer frequency, TF over GST control) and the binding signal (EHF) was 1.34 fold enrichment (6-mer frequency, TF over GST control). For the same sequence, the binding signal (SPI1) was 1.19 fold enrichment (6-mer frequency, TF over GST control), the binding signal (SPIB) was 1.29 fold enrichment (6-mer frequency, TF over GST control) and the binding signal (ELK3) was 1.27 fold enrichment (6-mer frequency, TF over GST control).

In the case of CCTTTG, the binding signal (FLI1) is reported as 1.32 fold enrichment (6-mer frequency, TF over GST control), the binding signal (ELK1) is reported as 1.3 fold enrichment (6-mer frequency, TF over GST control) and the binding signal (GABPA) is reported as 1.4 fold enrichment (6-mer frequency, TF over GST control). The binding signal (ERG) was 1.37 fold enrichment (6-mer frequency, TF over GST control), the binding signal (ELF1) was 1.38 fold enrichment (6-mer frequency, TF over GST control) and the binding signal (EHF) was 1.42 fold enrichment (6-mer frequency, TF over GST control). For the same sequence, the binding signal (SPI1) was 1.47 fold enrichment (6-mer frequency, TF over GST control), the binding signal (SPIB) was 1.28 fold enrichment (6-mer frequency, TF over GST control) and the binding signal (ELK3) was 1.18 fold enrichment (6-mer frequency, TF over GST control).
